Data published in PubChem BioAssay AID2653 (National Center for Advancing Translational Sciences (NCATS), 2010).
Results filed as inconclusive are left out. Calls of active or inactive are those of the source. The call rests on the fitted dose curve; in most records, active means well fitted curve in the direction sought with a large enough effect; inconclusive means small, poorly fitted or top-dose-only effect, or another doubt; inactive means no such curve, though single readings can be large or run the other way.

Assay: Secondary Assay for Activators of Human Pyruvate Kinase M2 isoform - Cell Titer Glo Cytotoxicity for Probe SAR
Details: HeLa viability, CellTiter-Glo ATP luminescence, 24 h; series mostly up to 58.2 µM
Outline: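 HeLa cells, 500 per well, plated 24 h then exposed to compound 24 h at 37 C. Total ATP by CellTiter-Glo luminescence after 10 min at room temperature; doxorubicin control.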

Row | SMILES | outcome
1 | Cc1ccc(Nc2c(-c3ccsc3)nc3c(C)cccn23)cc1 | inactive
2 | Cc1ccccc1Nc1c(-c2ccc(Cl)s2)nc2ccccn12 | inactive
3 | Cc1ccc(-c2nc3ccc(Cl)cn3c2Nc2ccccc2)o1 | inactive
4 | Cc1ccc(NS(=O)(=O)c2ccc3c(ccn3C)c2)cc1C | inactive
5 | Cc1ccc(NS(=O)(=O)c2cc3c(cc2Cl)CCC(=O)N3)cc1Cl | inactive
6 | Cc1ccccc1NS(=O)(=O)c1ccc2c(c1)CCC(=O)N2 | inactive
7 | COc1cccc(OC2=NS(=O)(=O)c3ccccc32)c1 | inactive
8 | CC(=O)N1c2ccc(S(=O)(=O)Nc3ccc(C)c(C)c3)cc2CC1C (configuration not stated) | inactive
9 | O=S1(=O)N=C(Oc2cccc(Cl)c2)c2ccccc21 | inactive
10 | Cc1nc(-c2ccc(S(=O)(=O)Nc3ccc(C)c(C)c3)s2)cs1 | inactive
11 | Cc1ccc(OC2=NS(=O)(=O)c3ccccc32)cc1 | inactive
12 | O=C1CCc2cc(S(=O)(=O)Nc3ccc4ccccc4c3)ccc2N1 | inactive
13 | COc1cccc(Cn2ncc3c4sc(S(C)=O)cc4n(C)c3c2=O)c1 (configuration not stated) | inactive
14 | COc1cccc(N2C(=O)c3ccccc3C2=O)c1 | inactive
15 | CCNc1cccc(S(=O)(=O)N2CCN(S(=O)(=O)c3ccc4c(c3)OCCO4)CC2)c1 | inactive
16 | Cc1ccc2nc(-c3ccc(C)o3)c(Nc3ccccc3)n2c1 | inactive

Row | SMILES | outcome
17 | Cc1ccc(-c2nc3cnccn3c2Nc2ccc(C(C)C)cc2)o1 | inactive
18 | O=C1CCc2cc(S(=O)(=O)Nc3ccc(Cl)c(Cl)c3)ccc2N1 | inactive
19 | Cc1ccc(NS(=O)(=O)c2ccc3c(c2)CCC(=O)N3)cc1Cl | inactive
20 | Cc1ccc(NS(=O)(=O)c2cc3c(cc2N(C)C)CCC(=O)N3)cc1C | inactive
21 | O=C1c2ccccc2C(=O)N1Cc1cccnc1 | inactive
22 | Cc1ccn2c(NCc3ccco3)c(-c3ccccc3)nc2c1 | inactive
23 | COc1ccc(S(=O)(=O)Nc2ccc(C)c(C)c2)cc1 | inactive
24 | Cc1ccc(NS(=O)(=O)c2ccc3[nH]c(=O)[nH]c3c2)cc1C | inactive
25 | O=C1CCc2cc(S(=O)(=O)Nc3cccc(B(O)O)c3)ccc2N1 | inactive
26 | Cc1ccc2nc(-c3cccs3)c(Nc3ccccc3)n2c1 | inactive
27 | O=C1c2ccccc2C(=O)N1c1cccc(=O)[nH]1 | inactive
28 | Cc1ccc(-c2nc3ccccn3c2Nc2ccccc2C)o1 | inactive
29 | O=C1c2ccccc2C(=O)N1Cc1ccccn1 | inactive
30 | O=C1CCc2cc(S(=O)(=O)Nc3cccc(Br)c3)ccc2N1 | inactive
31 | Cc1ccc(NS(=O)(=O)c2cc3c(cc2Cl)CCC(=O)N3)cc1C | inactive
32 | COc1cc(N2C(=O)c3ccccc3C2=O)c2ncccc2c1 | inactive
